# About 230 (0.064%) of roughly 360,000 compounds were called active. No stated cut-off is given here; in the data, active means activity above about 50% (passing the limit was not always enough); inconclusive means no clear call, values can overlap the other calls. The list comes from a sample in which actives are over-represented; it also holds similar structures and randomly drawn compounds.
# System: DNA topoisomerase I (Yersinia pestis CO92)
# Assay: Yersinia pestis topoisomerase I inhibitors, primary screen, biochemical, cleavage product accumulation, plate reader, single point (AID 504884)
# Conditions: Y. pestis Topo-I cleavage product accumulation, at 10 µM, stronger effect = higher value
row,SMILES,activity
1,Cc1nn(C)c(C)c1S(=O)(=O)N1CCC(CO)(Cc2ccc(Cl)cc2)CC1,4.97% (inactive)
2,CCOC(=O)C1CCN(S(=O)(=O)c2ccc3c(c2)N(C)C(=O)CC(=O)N3C)CC1,-0.905% (inactive)
3,O=C1CSC(c2cccc(F)c2)N1c1ccccc1F (configuration not stated),-2.91% (inactive)
4,COc1ccc(-n2c(Cc3cccn3C)nnc2SCC(=O)Nc2cc(C)cc(C)c2)cc1,18.8% (inactive)
5,CCN(CC)S(=O)(=O)c1ccc(OC(C)C)c(N)c1,9.36% (inactive)
6,O=C(CN1C(=O)COc2ccc(Cl)cc21)N1CCOCC1,2.5% (inactive)
7,CCCC(C)C(=O)OCC(=O)Nc1c(Br)cc(C)cc1Br (configuration not stated),0.888% (inactive)
8,Cc1cccc(OC(=O)c2sc3ncn(C)c(=O)c3c2C)c1,-1.35% (inactive)
9,CN1C(C)(C)CC(NC(=O)CCC(=O)NC2CC(C)(C)N(C)C(C)(C)C2)CC1(C)C,-3.64% (inactive)
10,CN(C)/C=C(/C(=O)c1ccccc1Cl)S(C)(=O)=O,3.93% (inactive)
11,CCC(CC)c1nnc(NS(=O)(=O)Cc2ccccc2)s1,-2.39% (inactive)
12,Cc1cc(SCC(=O)NCCN2C(=O)CSC2=O)nc2ccccc12,2.72% (inactive)
13,CCc1ccccc1NC(=O)CCOc1ccccc1,2.54% (inactive)
14,Cc1ccc(-n2ncc3c(Nc4cccc(C(=O)O)c4)ncnc32)cc1,-7.17% (inactive)
15,C=C1CCN([C@@H](Cc2ccccc2)C(=O)N2CCOCC2)S(=O)(=O)c2ccccc21,11.9% (inactive)
16,CC(C)(CNC(=O)CNC(=O)C1CCCCC1)N1CCOCC1,-0.69% (inactive)
17,CCOC(=O)c1[nH]cnc1C(=O)NC1CCCCC1,-3.43% (inactive)
18,Cc1ccn(CC(=O)NC2CCCN(Cc3ccccc3F)C2)n1 (configuration not stated),-8.15% (inactive)
19,CCN1CCc2nc(NC(=O)c3cc(F)c(F)cc3Cl)sc2C1,6.77% (inactive)
20,Cc1cc(Cl)c(S(=O)(=O)NCc2cccnc2)cc1OCC(N)=O,-1.35% (inactive)
21,Cc1cc(C)c(C2C3=C(Nc4c2c(C)nn4-c2ccccn2)c2ccccc2C3=O)c(C)c1 (configuration not stated),0.572% (inactive)
22,CC(=O)Nc1ccc(Nc2ncnc3c2nnn3Cc2ccccc2Cl)cc1,2.24% (inactive)
23,C=C(C)CNc1cc(S(=O)(=O)N2CCOCC2)ccc1Oc1ccccc1,23% (inactive)

row,SMILES,activity
1,O=S(=O)(c1cccc2nonc12)N1CCN(c2cccc(Cl)c2)CC1,8.66% (inactive)
2,CCc1nc2c(OCCC3CCCCC3)cccn2c1N(C)C(=O)c1ccco1,31.3% (inactive)
3,CSc1ccc(S(=O)(=O)N2CCC(C(=O)NCCc3ccccc3)CC2)cc1,3.52% (inactive)
4,O=[N+]([O-])c1ccc(S(=O)(=O)Nc2cccc(-c3ccc(N4CCCC4)nn3)c2)cc1,21.6% (inactive)
5,O=C1NNC(c2ccccc2)=N/C1=C\c1ccc(Cl)cc1,-4.41% (inactive)
6,CN(C)C(=O)CCc1ccc2c3c([nH]c2c1)[C@]1(C)[C@@H](C(=O)N2CCOCC2)C[C@H](CC(=O)NCCc2ccccn2)C(=O)N1CC3,4.43% (inactive)
7,CC1CN(/C=C/C(=O)C(F)(F)F)CC(C)O1 (configuration not stated),5.75% (inactive)
8,CC(C)C(NC(=O)OCc1ccccc1)C(=O)OCC(=O)N1C(C)CCCC1C (configuration not stated),15.6% (inactive)
9,Cc1cc(C)nc(/N=C2\NC(=O)CC(C(=O)O)N2c2ccc(Cl)cc2Cl)n1 (configuration not stated),-1.83% (inactive)
10,CCCCn1c(N)c(N(CCOC)C(=O)COc2c(C)cccc2C)c(=O)[nH]c1=O,-2.82% (inactive)
11,COCCN(C(=O)CC1CCCCC1)c1c(N)n(CC(C)C)c(=O)[nH]c1=O,-3.38% (inactive)
12,CCCCCn1c(SCCC(C)C)nc2c1c(=O)[nH]c(=O)n2C,112% (active)
13,O=S(=O)(O)c1cc2onnc2c2ccccc12,-2.58% (inactive)
14,COc1ccc(C(CCN(Cc2ccc(OC)c(OC)c2)C(=O)CCl)c2ccccc2)cc1 (configuration not stated),12.3% (inactive)
15,NC(Cc1ccc(F)cc1)c1csc(Nc2nncc3ccccc23)n1 (configuration not stated),-11.6% (inactive)
16,O=S(=O)(Nc1ccc2[nH]ncc2c1)c1ccccc1Cl,5.56% (inactive)
17,CC(C)Oc1ccc(CN2CCC2(C)C(=O)NCc2ccc(C(F)(F)F)cc2)cc1 (configuration not stated),15.8% (inactive)
18,O=C1CC[C@H](O)CCN1[C@H](CSc1ccc(Br)cc1)Cc1ccccc1,10.9% (inactive)
19,COc1ccc(N(CC(=O)NC2CCCCC2)C(=O)CNC(=O)c2ccco2)c(OC)c1,18.1% (inactive)
20,COc1cc(OC)cc(-c2cc3nc(C4CCN(C(=O)OC(C)(C)C)CC4)cc(=O)n3[nH]2)c1,2.04% (inactive)
21,CC(=O)c1ccccc1OCc1ccc(C(=O)c2ccccc2)cc1,55.1% (active)
22,Cc1cccn2c(CN(C)C3CCCc4ccccc43)c(C(=O)N3CCOCC3)nc12 (configuration not stated),42.2% (inactive)
23,Cc1ccc(C)c(N(CC(=O)NCc2ccco2)C(=O)CCC(=O)Nc2ccccn2)c1,18.9% (inactive)

row,SMILES,activity
1,Cc1ccc(N2C(=O)CC(NCc3ccc4c(c3)OCO4)C2=O)cc1Cl (configuration not stated),4.73% (inactive)
2,COc1ccccc1N1CC(C(=O)Nc2nnc(SCC(=O)NC(C)C)s2)CC1=O (configuration not stated),6.4% (inactive)
3,O=C(COc1ccc(F)cc1)N(CC1=CCS(=O)(=O)C1)c1ccccc1,3.66% (inactive)
4,COc1cccc2c1OCC(C(=O)NCc1ccc(Cl)cc1Cl)=C2,5.83% (inactive)
5,CC1(C)c2[nH]c3ccccc3c2C[C@H]2C(=O)N(N)CC(=O)N21,-8.39% (inactive)
6,COc1ccc(/C(=N\O)c2nccc3cc(OC)c(OC)cc23)cc1OC,6.19% (inactive)
7,COC(=O)[C@@H]1C[C@@]2(O)[C@H](O)[C@H](O)[C@H](O)C[C@H]2N1Cc1ccc(C(C)(C)C)cc1,1.65% (inactive)
8,COc1ccc(-n2nc(C(=O)NCC(=O)Nc3cccc(C)n3)c3ccccc3c2=O)cc1,15.2% (inactive)
9,COC(=O)CN1C(=O)[C@H]2[C@@H](C3CC3)N3C(=O)CN(Cc4ccc(-c5ccccc5)cc4)C(=O)[C@@]3(Cc3ccccc3)[C@H]2C1=O,35.2% (inactive)
10,O=C(Nc1ccc(S(=O)(=O)N2CCCCC2)cc1)C1CC(=O)N(c2ccc(F)cc2)C1 (configuration not stated),12.1% (inactive)
11,Cc1ccc(CCNC(=O)C2CCN(S(=O)(=O)N3CCCC3)CC2)cc1,0.896% (inactive)
12,Cc1cccc(OP(=O)(Nc2c(C)n(C)n(-c3ccccc3)c2=O)Oc2cccc(C)c2)c1,25.5% (inactive)
13,ClC1(Cl)CC1CSc1ncn[nH]1 (configuration not stated),4.63% (inactive)
14,O=C(CN1CCC(NC(=O)C2CC2)CC1)Nc1ccccc1[N+](=O)[O-],2.07% (inactive)
15,O=C(NC1CCC(O)CC1)c1ccccc1OCc1ccc(F)cc1 (configuration not stated),1.15% (inactive)
16,CCOC(=O)/C=C/C(=O)OCC(=O)NC(c1ccccc1)c1ccccc1,7.5% (inactive)
17,Cc1ccc(CNC(=O)CCS(=O)(=O)c2ccc3c(c2)CC(C)N3C(=O)C2CC2)o1 (configuration not stated),7.23% (inactive)
18,COc1ccc(CN2CCC(n3nccc3NC(=O)CCCc3ccccc3)CC2)cc1C,18.3% (inactive)
19,Cc1cccc(N2CCN(C(=O)COCc3cc(-c4ccc5c(c4)OCO5)on3)CC2)c1C,38.3% (inactive)
20,C[C@H]1CCC(=O)N([C@H](CSc2ccccc2)Cc2ccccc2)CC1,59.9% (active)
21,CCOc1ccc(S(=O)(=O)N2CCC(c3ccccc3)CC2)cc1C(=O)O,-7.32% (inactive)
22,COCC(C)n1c(C)cc(C(=O)COc2ccc(C)nc2[N+](=O)[O-])c1C (configuration not stated),8.7% (inactive)
23,CS(=O)(=O)c1sc(C(=O)NC(=S)Nc2ccc(OC(F)(F)F)cc2)c2c1C=CCC2,6.39% (inactive)

row,SMILES,activity
1,Cc1ccc(S(=O)(=O)N2CCC(C(=O)NCCC3=CCCCC3)CC2)cc1C,51.1% (active)
2,COc1ccc2c(c1)CCc1cn3ncc(C#N)c3nc1-2,5.21% (inactive)
3,CC(C(=O)NC1CCCCC1)N1C(=O)c2cccc3cccc1c23 (configuration not stated),10.7% (inactive)
4,CC1CCCCC1NC(=O)c1cn(C)c2ccc(S(=O)(=O)N3CCOCC3)cc2c1=O (configuration not stated),-3.45% (inactive)
5,Cc1nnc(SCC(=O)NC(=O)NC2CCCC2)n1N,-5.78% (inactive)
6,COc1ccccc1CNC(=O)CNC(=O)c1cn(-c2ccccc2OC)c(=O)c2ccccc12,2.16% (inactive)
7,CCN1CCN(c2cc3nc(C)n(Cc4ccccc4)c(=O)c3cc2NC(=O)c2ccccc2F)CC1,23.4% (inactive)
8,CC1(Oc2ccccc2-c2ccno2)CCN(Cc2ccc(-c3ccccc3)o2)C1 (configuration not stated),24% (inactive)
9,CCN(CC(=O)Nc1cc(Cl)ccc1C)C(=O)CN1C(=O)NC2(CCCC2)C1=O,-11.4% (inactive)
10,COc1ccc(CN2CCN(C(=O)c3cc(C4CC4)nn3-c3ccccc3)CC2)cc1F,29.4% (inactive)
11,Cc1ccc(Cl)cc1NC(=O)C1CCN(S(C)(=O)=O)CC1,6.58% (inactive)
12,CCOC(=O)c1cn(Cc2cccc(C)c2)nn1,-1.57% (inactive)
13,O=C(/C=C/c1cnc2ccccc2n1)NC1CCCCCC1,7.03% (inactive)
14,CN(C)c1ccc(CNC2C3CC4CC(C3)CC2C4)cc1 (configuration not stated),-0.886% (inactive)
15,CCN(CCN(C)C)C(=O)c1ccc2nc(C)c(N(C)C(=O)CCc3ccccc3)n2c1,0.0305% (inactive)
16,Cc1ccc(S(=O)(=O)NCC(=O)NNC(=O)c2ccc(Br)cc2)cc1C,9.73% (inactive)
17,O=C(CSc1ncnc2c1oc1ccccc12)NC1CCCC1,2.5% (inactive)
18,FC(F)(F)C1CCCN(c2nsc3ccccc23)C1 (configuration not stated),4.11% (inactive)
19,CC1CCc2sc(C(=O)NCC(c3ccco3)N3CCCCC3)cc2C1 (configuration not stated),-2.82% (inactive)
20,CCC(=O)NC(Nc1cc(C)ccn1)(C(F)(F)F)C(F)(F)F,-7.52% (inactive)
21,CC=CCn1c(SCCCc2ccccc2)nc2c1c(=O)[nH]c(=O)n2C,14.6% (inactive)
22,CN(C)C(CNC(=O)c1ccc(S(=O)(=O)NCc2ccco2)cc1)c1ccccc1 (configuration not stated),2.31% (inactive)
23,c1ccc(CC2CCN(c3nc4ccccc4n4cnnc34)CC2)cc1,27.5% (inactive)

# From PubChem BioAssay AID504884 (Broad Institute, 2011)
